Measured values taken from the supplement of paper PMC9262897, “Low-cost anti-mycobacterial drug discovery using engineered E. coli” (Nature Communications, 2022).
Counter-ions that a name gives are not always drawn. ± gives the standard deviation of the averaged measurements.

Assays:
Test in all cases: growth (OD600 after 10 h); higher = more growth (less inhibition)
[1] = tested on: E. coli TESEC Alr+ wild-type control; settings: compound 0.1 mM; raw OD600 reference: median of DMSO wells 0.241, cell-free background 0.041
Experimental: (§1)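 TESEC Mtb Alr E. coli, or the Alr+ wild-type control, in 384-well plates with Prestwick library compounds at 0.1 mM and 1% DMSO, across arabinose induction levels of 1E3 to 1E7 nM. Growth is read as OD600 after 10 h at 37 °C in triplicate biological replicates.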

E. coli TESEC Mtb Alr [2] = settings: compound 0.1 mM
Experimental: as §1

E. coli TESEC Mtb Asd = settings: compound 0.1 mM
Experimental: (§2)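 TESEC E. coli strains in which the native enzyme is deleted and replaced by arabinose-inducible Mtb Asd, DapB, CysH or TrpD, each grown in its selective medium. Strains were screened against the Prestwick library at 0.1 mM and 1% DMSO in 384-well format at low and high arabinose induction. Growth is read as OD600 after 10 h in triplicate.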

E. coli TESEC Mtb DapB = settings: compound 0.1 mM
Experimental: as §2

[3] = tested on: E. coli TESEC Alr+ wild-type control; settings: compound 0.1 mM; raw OD600 reference: median of DMSO wells 0.49, cell-free background 0.052
Experimental: (§3)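 TESEC Mtb Alr E. coli (ΔaraC ΔtolC ΔentC Δalr ΔdadX, arabinose-inducible Mtb Alr) or the Alr+ wild-type control strain, grown in defined M9-fructose medium without D-alanine in 96-well plates with Prestwick library compounds at 0.1 mM and 1% DMSO. Low Alr induction is 0.1 µM arabinose and high induction is 10 mM arabinose.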

E. coli TESEC Mtb Alr [4] = settings: compound 0.1 mM; remark: listed apart in the source
Experimental: as §3

[5] = arabinose 1000 nM, raw OD600 reference: median of DMSO wells 0.294, cell-free background 0.041
[6] = arabinose 10000 nM, raw OD600 reference: median of DMSO wells 0.264, cell-free background 0.041
[7] = arabinose 100000 nM, raw OD600 reference: median of DMSO wells 0.201, cell-free background 0.041
[8] = arabinose 1000000 nM, raw OD600 reference: median of DMSO wells 0.193, cell-free background 0.041
[9] = arabinose 10000000 nM, raw OD600 reference: median of DMSO wells 0.146, cell-free background 0.041
[10] = arabinose induction (level): High, raw OD600 reference: median of DMSO wells 0.331, cell-free background 0.041
[11] = arabinose induction (level): Low, raw OD600 reference: median of DMSO wells 0.417, cell-free background 0.041
[12] = arabinose induction (level): High, raw OD600 reference: median of DMSO wells […], cell-free background 0.041
[13] = arabinose induction (level): Low, raw OD600 reference: median of DMSO wells 0.227, cell-free background 0.041
[14] = arabinose 100 nM, raw OD600 reference: median of DMSO wells 0.413, cell-free background 0.052
[15] = arabinose 10000000 nM, raw OD600 reference: median of DMSO wells […], cell-free background 0.052

Row | SMILES | growth [1] | growth (E. coli TESEC Mtb Alr [2]; [5]) | growth (E. coli TESEC Mtb Alr [2]; [6]) | growth (E. coli TESEC Mtb Alr [2]; [7]) | growth (E. coli TESEC Mtb Alr [2]; [8]) | growth (E. coli TESEC Mtb Alr [2]; [9]) | growth (E. coli TESEC Mtb Asd; [10]) | growth (E. coli TESEC Mtb Asd; [11]) | growth (E. coli TESEC Mtb DapB; [12]) | growth (E. coli TESEC Mtb DapB; [13]) | growth [3] | growth (E. coli TESEC Mtb Alr [4]; [14]) | growth (E. coli TESEC Mtb Alr [4]; [15])
1 | O=C(CCNNC(=O)c1ccncc1)NCc1ccccc1 [Nialamide] | 0.237 ± 0.0061 | 0.28 ± 0.01 | 0.276 ± 0.0091 | 0.193 ± 0.018 | 0.208 ± 0.0031 | 0.144 ± 0.0023 | 0.237 ± 0.041 | 0.346 ± 0.062 | 0.217 ± 0.034 | 0.249 ± 0.014 | 0.516 ± 0.07 | 0.431 ± 0.0058 | 0.337 ± 0.023
2 | CC(=O)OC(C)C[N+](C)(C)C (stereo unspecified) [Methacholine chloride] | 0.238 ± 0.0071 | 0.282 ± 0.0064 | 0.269 ± 0.0094 | 0.171 ± 0.011 | 0.187 ± 0.0089 | 0.134 ± 0.0072 | 0.361 ± 0.092 | 0.428 ± 0.025 | 0.2263 ± 0.0013 | 0.243 ± 0.023 | 0.466 ± 0.066 | 0.413 ± 0.021 | 0.361 ± 0.015
3 | CC(C)NC[C@H](O)COc1ccc(CC(N)=O)cc1 [(S)-(-)-Atenolol] | 0.244 ± 0.0056 | 0.288 ± 0.016 | 0.2708 ± 0.0025 | 0.214 ± 0.04 | 0.184 ± 0.0026 | 0.1491 ± 0.0014 | 0.287 ± 0.095 | 0.343 ± 0.051 | 0.193 ± 0.037 | 0.222 ± 0.03 | 0.528 ± 0.092 | 0.413 ± 0.01 | 0.341 ± 0.022
4 | CCn1cc(C(=O)O)c(=O)c2cc(F)c(N3CCNCC3)nc21 [Enoxacin] | 0.0456 ± 0.0012 | 0.0427 ± 0.0002 | 0.03917 ± 0.00031 | 0.0439 ± 0.0015 | 0.0411 ± 0.0025 | 0.0452 ± 0.0001 | 0.0919 ± 0.024 | 0.0687 ± 0.0059 | 0.06527 ± 0.00061 | 0.061 ± 0.0086 | 0.05513 ± 0.00042 | 0.0588 ± 0.0019 | 0.05293 ± 0.00025
5 | O=C(NC(Cc1cc(=O)[nH]c2ccccc12)C(=O)O)c1ccc(Cl)cc1 (stereo unspecified) [Rebamipide] | 0.26 ± 0.0077 | 0.314 ± 0.015 | 0.259 ± 0.0053 | 0.211 ± 0.01 | 0.196 ± 0.0026 | 0.146 ± 0.0044 | 0.312 ± 0.035 | 0.435 ± 0.058 | 0.221 ± 0.0038 | 0.244 ± 0.011 | 0.484 ± 0.068 | 0.409 ± 0.012 | 0.368 ± 0.014
6 | CCN(CC)C(=O)N1CCN(C)CC1 [Diethylcarbamazine citrate] | 0.255 ± 0.0031 | 0.274 ± 0.031 | 0.275 ± 0.015 | 0.196 ± 0.017 | 0.191 ± 0.0045 | 0.148 ± 0.0047 | 0.333 ± 0.092 | 0.487 ± 0.02 | 0.188 ± 0.0069 | 0.226 ± 0.025 | 0.549 ± 0.066 | 0.411 ± 0.0087 | 0.33 ± 0.014
7 | CSc1ccc2c(c1)N(CCC1CCCCN1C)c1ccccc1S2 (stereo unspecified) [Thioridazine hydrochloride] | 0.04013 ± 0.00015 | 0.0427 ± 0.0046 | 0.0393 ± 0.00064 | 0.04037 ± 0.00031 | 0.03907 ± 0.00012 | 0.04007 ± 5.8e-05 | 0.0505 ± 0.0013 | 0.0523 ± 0.0022 | 0.04803 ± 0.00029 | 0.0782 ± 0.052 | 0.0484 ± 0.00036 | 0.178 ± 0.21 | 0.05103 ± 0.00015
8 | Nc1c2c(nc3ccccc13)CCCC2O (racemic) [Hydroxytacrine maleate (R,S)] | 0.227 ± 0.0038 | 0.264 ± 0.028 | 0.257 ± 0.0076 | 0.202 ± 0.025 | 0.176 ± 0.0061 | 0.144 ± 0.0023 | 0.218 ± 0.012 | 0.257 ± 0.034 | 0.203 ± 0.018 | 0.205 ± 0.015 | 0.612 ± 0.088 | 0.4 ± 0.0077 | 0.352 ± 0.0099
9 | O=C1C(=O)c2ccccc2C(O)=C1C1CCC(c2ccc(Cl)cc2)CC1 (stereo unspecified) [Atovaquone] | 0.171 ± 0.0064 | 0.2 ± 0.0057 | 0.182 ± 0.015 | 0.151 ± 0.015 | 0.105 ± 0.0069 | 0.133 ± 0.0044 | 0.271 ± 0.12 | 0.23 ± 0.017 | 0.199 ± 0.009 | 0.204 ± 0.015 | 0.545 ± 0.044 | 0.442 ± 0.023 | 0.231 ± 0.025
10 | C#C[C@]1(O)CC[C@H]2[C@@H]3CCc4cc(OC)ccc4[C@H]3CC[C@@]21C [Ethynylestradiol 3-methyl ether] | 0.193 ± 0.01 | 0.279 ± 0.0063 | 0.262 ± 0.013 | 0.184 ± 0.015 | 0.163 ± 0.0052 | 0.149 ± 0.0072 | 0.383 ± 0.025 | 0.413 ± 0.06 | 0.204 ± 0.031 | 0.226 ± 0.025 | 0.564 ± 0.025 | 0.405 ± 0.011 | 0.348 ± 0.024
11 | O=c1n(CCCN2CCN(c3cccc(Cl)c3)CC2)nc2ccccn12 [Trazodone hydrochloride] | 0.203 ± 0.0052 | 0.24 ± 0.011 | 0.235 ± 0.0052 | 0.159 ± 0.0089 | 0.105 ± 0.0032 | 0.13 ± 0.0034 | 0.242 ± 0.051 | 0.404 ± 0.099 | 0.189 ± 0.014 | 0.243 ± 0.057 | 0.471 ± 0.043 | 0.406 ± 0.0066 | 0.255 ± 0.028
12 | CCOc1ccc2nc(S(N)(=O)=O)sc2c1 [Ethoxzolamide] | 0.2066 ± 0.0019 | 0.247 ± 0.0061 | 0.227 ± 0.0027 | 0.177 ± 0.024 | 0.134 ± 0.0057 | 0.122 ± 0.0034 | 0.283 ± 0.04 | 0.368 ± 0.045 | 0.172 ± 0.0065 | 0.187 ± 0.017 | 0.552 ± 0.11 | 0.426 ± 0.0093 | 0.214 ± 0.13
13 | CN(CCCN1c2ccccc2CCc2ccccc21)CC(=O)c1ccc(Cl)cc1 [Lofepramine] | 0.133 ± 0.0019 | 0.199 ± 0.0064 | 0.127 ± 0.0072 | 0.194 ± 0.0099 | 0.0713 ± 0.0042 | 0.159 ± 0.0095 | 0.27 ± 0.062 | 0.196 ± 0.025 | 0.23 ± 0.064 | 0.227 ± 0.017 | 0.343 ± 0.013 | 0.4242 ± 0.0042 | 0.202 ± 0.017
14 | CCOc1ccc2ccccc2c1C(=O)N[C@@H]1C(=O)N2[C@@H]1SC(C)(C)[C@@H]2C(=O)O [Nafcillin sodium salt monohydrate] | 0.236 ± 0.0097 | 0.303 ± 0.011 | 0.257 ± 0.014 | 0.203 ± 0.0041 | 0.188 ± 0.01 | 0.138 ± 0.0027 | 0.43 ± 0.048 | 0.439 ± 0.043 | 0.183 ± 0.007 | 0.22 ± 0.0024 | 0.6426 ± 0.0049 | 0.403 ± 0.013 | 0.343 ± 0.016
15 | CC1=Nc2ccc(Cl)cc2S(=O)(=O)N1 [Diazoxide] | 0.244 ± 0.013 | 0.276 ± 0.018 | 0.271 ± 0.0032 | 0.209 ± 0.04 | 0.189 ± 0.01 | 0.146 ± 0.0083 | 0.369 ± 0.022 | 0.412 ± 0.032 | 0.199 ± 0.0067 | 0.245 ± 0.048 | 0.465 ± 0.041 | 0.4111 ± 0.0032 | 0.365 ± 0.034
16 | CO/N=C(\C(=O)N[C@@H]1C(=O)N2C(C(=O)O)=C(COC(N)=O)CS[C@H]12)c1ccco1 [Cefuroxime sodium salt] | 0.0579 ± 0.0016 | 0.0404 ± 0.0013 | 0.0396 ± 0.00059 | 0.0725 ± 0.0027 | 0.0701 ± 0.0021 | 0.115 ± 0.0014 | 0.213 ± 0.0073 | 0.232 ± 0.0044 | 0.229 ± 0.013 | 0.16 ± 0.009 | 0.0629 ± 0.0034 | 0.04693 ± 0.0004 | 0.169 ± 0.024
17 | NC(=O)NC1NC(=O)NC1=O (stereo unspecified) [Allantoin] | 0.253 ± 0.015 | 0.281 ± 0.017 | 0.258 ± 0.0083 | 0.244 ± 0.0082 | 0.173 ± 0.0071 | 0.142 ± 0.0025 | 0.375 ± 0.027 | 0.424 ± 0.028 | 0.192 ± 0.0069 | 0.276 ± 0.1 | 0.438 ± 0.049 | 0.41 ± 0.011 | 0.28 ± 0.14
